Compound activity from PubChem BioAssay.
A selection: hits, their analogues and other compounds. The true share with any hit is near 18%.
IL1B secr inh = blocks inflammasome-driven IL-1 beta release; AID 743279; activity change, % at 57.5 µM; hit rate 4.7% among 360,000; THP-1 LPS/ATP IL-1B secretion, AlphaLISA, 16 h; active compounds read low; in the data active = activity change below about -50%; inconclusive = mostly about -30% to -49%
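THP-1 cells pretreated 1 hr with compounds (up to 57.5 uM final), then stimulated with LPS (250 ng/mL final) plus ATP (1.25 mM final); secreted IL-1B measured by AlphaLISA after 16 hr, decreased signal indicating inhibition.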
DT40 TDP1 CPT = growth inhibition of DT40 Tdp1-/-;hTDP1 cells with camptothecin (screen for TDP1 inhibitors) | hit rate 12% among 420,000 | chicken DT40 Tdp1-/-;hTDP1 cells + 20 nM CPT, ATP luminescence, 48 h | Potency, µM (titrated, usually from 46.2 µM), for inactives: at the top dose activity change, negative = growth inhibition, most hits filed as inhibitors; note: potency is the fitted concentration of half-maximal effect; nearly all actives have a fitted effect of over 55% in size
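Chicken DT40 Tdp1-/- cells complemented with human TDP1, 400 cells/well, exposed to compounds plus 20 nM camptothecin for at least 48 h at 37 C; viability read as ATP content by CellTiter-Glo luminescence.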
LDHA inh = LDHA (human) enzyme inhibition. activity change, % (values are at about 110 or 230 µM). purified LDHA, NADH/diaphorase-resazurin fluorescence; active compounds read low. hit rate 0.15% among 480,000. AID 1347041; in the data active = activity change below about -30%; inconclusive = mostly about -25% to -30%;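 note: plate controls were DMSO wells for no effect and wells without enzyme for full effect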
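LDH5 2 nM; NADH 0.06 mM, pyruvate 0.2 mM; 200 mM Tris pH 7.4, EDTA, Tween-20; 5 min RT. Detection: diaphorase 0.133 mg/mL + resazurin 37 µM, fluorescence ex540/em590 at 0 and 20 min; normalized to enzyme-free and DMSO wells.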
Gal4-VP16 FLuc = counter-screen for ROR gamma inhibitors: Gal4-VP16 reporter. AID 2546. Drosophila S2 Gal4-VP16 UAS-luciferase, luminescence, 20 h. hit rate 3.5% among 310,000. Potency, µM (top dose mostly 53.6 µM), without a hit: at the highest dose activity, negative = inhibition, most hits filed as inhibitors;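 note: Gal4-VP16 expression switched on by copper sulfate through the metallothionein promoter; potency is the fitted concentration of half-maximal effect; nearly all actives have a fitted effect of over 50% in size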
RORgamma inh = blocks mouse ROR gamma transcriptional activity; Drosophila S2 Gal4-RORgamma UAS-luciferase reporter, 20 h; Potency, µM (series often up to 53.6 µM), without a hit: at the top dose activity change, negative = inhibition, hits mostly inhibitors; hit rate 5.4% among 310,000; AID 2551; note: potency is the fitted concentration of half-maximal effect; nearly all actives have a fitted effect of over 60% in size
Target sequence (P51450 whole entry, looked up, the tested form may be a part): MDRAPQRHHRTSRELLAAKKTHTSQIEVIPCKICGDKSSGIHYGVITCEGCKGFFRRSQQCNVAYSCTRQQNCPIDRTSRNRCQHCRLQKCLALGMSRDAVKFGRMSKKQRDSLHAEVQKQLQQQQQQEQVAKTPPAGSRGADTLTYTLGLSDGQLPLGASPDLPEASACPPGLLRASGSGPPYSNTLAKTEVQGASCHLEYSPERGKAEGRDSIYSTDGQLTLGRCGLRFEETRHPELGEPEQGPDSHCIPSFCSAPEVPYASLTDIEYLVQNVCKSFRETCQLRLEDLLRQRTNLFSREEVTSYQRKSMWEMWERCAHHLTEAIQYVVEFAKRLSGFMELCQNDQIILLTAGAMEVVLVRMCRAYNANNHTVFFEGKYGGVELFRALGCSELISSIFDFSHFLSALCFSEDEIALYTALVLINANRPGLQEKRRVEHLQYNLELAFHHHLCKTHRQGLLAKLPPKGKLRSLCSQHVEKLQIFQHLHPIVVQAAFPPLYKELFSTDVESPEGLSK
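Stable Schneider cell line, Gal4 DNA-binding domain fused to ROR gamma, UAS-luciferase. Cmpd 1 hr RT → CuSO4 700 uM final → 20 hr RT → luciferase reagent 10 min → luminescence.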
TDP1 cell noCPT = qHTS for Inhibitors of human tyrosyl-DNA phosphodiesterase 1 (TDP1): qHTS in cells in absence of CPT. DT40 Tdp1-/- hTDP1 cells, no CPT, ATP luminescence, 48 h. Potency, µM (series often up to 46.2 µM), for inactives: at the highest dose activity change, negative = growth inhibition, usual class: inhibitors. hit rate 15% among 420,000. AID 686978, 2013; note: potency is the fitted concentration of half-maximal effect; nearly all actives have a fitted effect of over 55% in size
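A cellular qHTS used chicken DT40 cells lacking endogenous Tdp1 but carrying stably transfected human TDP1. Compounds were applied without camptothecin, and cell growth kinetics were judged by ATP-dependent luminescence after ≥48 hr.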
The depositor's hits bear a star; u = inconclusive; x = no result shown. Unless noted, calls come from the whole dose curve; as a rule, active = well fitted curve in the direction sought with a large enough effect; inconclusive = small, poorly fitted or top-dose-only effect, or another doubt; inactive = no such curve, though single readings can be large; an effect the other way counts as inactive or inconclusive. Unless noted, % is set by controls: 0 for no effect and ±100 for the full control effect.

SMILES	IL1B secr inh	DT40 TDP1 CPT	LDHA inh	Gal4-VP16 FLuc	RORgamma inh	TDP1 cell noCPT
O=[N+]([O-])c1ccc(N/N=C/c2ccc(O)c(O)c2O)c(S(=O)(=O)N2CCOCC2)c1	5.0	4.11µM*	36.6	0.6%	-16.6%	u
Cc1ccc(NC(=O)CCc2nnc3ccc(N4CCC(C)CC4)nn23)nc1	-53.5*	-24.0%	-0.7	-9.2%	9.5%	-3.0%
Clc1cccc(CSc2nnc(-c3ccccn3)n2Cc2ccco2)c1	-19.3	16.4µM*	0.7	u	u	16.4µM*
O=S(=O)(c1ccccc1)N1CCN=C1SCc1ccccc1Cl	20.2	u	-1.1	-26.3%	u	u
O/N=c1/oc2cc3occ(-c4ccccc4)c3cc2c2c1CCC2	x	x	2.6	x	x	x
Cn1c(=O)c(-c2noc(C(=O)NCc3ccco3)n2)nn(-c2ccccc2)c1=O	x	x	-2.5	x	x	x
CC(=O)c1sc(-c2ccccn2)nc1C	x	x	x	-10.8%	-12.1%	x
O=C(NC1CCCC1)C(=O)N1CCN(C(=O)c2cc3ccccc3[nH]2)CC1	x	x	-7.4	x	x	x
Cc1cc(SCC(=O)NN2C(=O)NC3(CCC(C)CC3)C2=O)nc2ccccc12 (stereo not given)	x	x	2.0	x	x	x
CCOc1ccc(CNC(=O)c2ccc3nc(CC)c(CC)nc3c2)cc1	x	16.4µM*	2.5	x	x	18.4µM*
Cc1cc(Cl)ccc1OC(C)C(=O)N1CCCN(C(=O)C(C)Oc2ccc(Cl)cc2C)CC1 (stereo not given)	-64.8*	20.6µM*	-0.1	-13.1%	37.5%	20.6µM*
Cc1c(CCC(=O)NC2(C)CCS(=O)(=O)C2)c(=O)oc2cc(O)ccc12 (stereo not given)	x	x	2.1	x	x	x
CCOC(=O)Cc1csc(NC(=S)NC(=O)c2ccc(C)cc2)n1	-4.4	u	1.6	8.91µM*	5.01µM*	u
CCOCCCNC(=O)CS(=O)Cc1nc(-c2cccc(C)c2)oc1C (stereo not given)	x	x	6.2	x	x	x
CCN(CC)CCNc1ncnc2c1sc1nc(N3CCOCC3)c3c(c12)CCCC3	u	u	-2.4	u	u	u
CN(C)CCCN(C(=O)c1ccc(S(=O)(=O)N2CCOCC2)cc1)c1nc2ccc(F)cc2s1	-12.4	-6.0%	-6.8	-5.3%	2.6%	-2.0%
COc1ccccc1S(=O)(=O)Cc1ccc(C(=O)N2CCN(c3cc(Cl)ccc3C)CC2)o1	x	u	-1.1	x	x	8.2µM*
CC(=O)NN1C(=O)c2ccccc2NC1c1ccccc1O (stereo not given)	36.2	6.8%	5.5	u	11.2µM*	-15.5%
Cc1ccc2cc(CN(C(=O)c3ccccc3)c3ccccc3C)c(=O)[nH]c2c1	x	x	-2.0	x	x	x
COc1ccc(C2C(C#N)=C(N)N(c3cccnc3)C3=C2C(=O)CC(C)(C)C3)cc1OC (stereo not given)	7.1	23.1µM*	8.1	-20.8%	6.8%	u
COc1cccc(NC(=O)CCC2CCN(C(=O)C(OC)c3ccccc3)CC2)c1 (stereo not given)	-4.5	16.4µM*	-7.1	x	x	20.6µM*
CCCCNC(=O)c1onc(CSc2ccc(F)c(F)c2)c1C(=O)O	3.5	20.6µM*	-7.7	2.8%	13.0%	-9.9%
CCOc1ccc(C2(c3ccccc3OC)CCCC2)cc1	x	x	0.5	x	x	x
COc1ccccc1NC(=O)Cn1nnc(-c2ccccc2NC(=O)c2ccco2)n1	12.2	-13.6%	-5.6	u	-24.7%	u
O=C(CC1(O)C(=O)N(C/C=C/c2ccccc2)c2ccccc21)c1ccccn1 (stereo not given)	34.4	1.26µM*	-0.7	7.2%	-8.9%	0.891µM*
COCc1cc(N2CCN(c3ccccc3F)CC2)nc(-c2ccccc2)n1	37.7	u	3.0	-8.7%	40.4%	11.6µM*
CCCOc1ccc(Oc2ncccc2CNC(=O)Nc2ccccc2)cc1	x	x	-20.2	x	x	x
Cc1cccc(OCc2nc(C#N)c(N3CC(C)CC(C)C3)o2)c1 (stereo not given)	-9.6	6.51µM*	-1.4	-12.7%	-15.5%	u
O=c1cc(-c2ccccc2)sc2nnc(-c3ccccc3F)n12	x	x	8.2	x	x	x
